Source: PubChem BioAssay (EPA / NIEHS)
Where “and” joins values, the source holds several entries; their conditions need not be identical. Identical values can stand only once. Where a structure was tested more than once in an assay, its records may differ in their call. Calls of active or inactive are those of the source. Rule for the calls: active = hit-call score of the fitted dose curve at least 0.9, where 1 is the maximum; inactive = score below 0.9.

Experiment: CCTE_Shafer_MEA_dev_per_burst_spike_percent: CCTE's Neural Network Formation Assay for Percent of Spikes in a Burst, Shafer Lab (AID 2284032)
Description: CCTE_Shafer_MEA_dev assay is conducted using Axion Biosystems 48 well microelectrode array (MEA) plates and Maestro recording system. Each well of the MEA plate contains a grid of 16 microelectrodes embedded in the culture surface. Electrically active cells, such as neurons, can be cultured over the electrodes, and electrical activity in these cells can be recorded extracellularly. The spontaneous firing of neurons is captured from each electrode on a microsecond timescale providing both temporally and spatially precise data. […] The CCTE_Shafer_MEA_dev assay uses primary cultures of rat cortical neurons. Recordings are made on days post-plating 5, 7, 9 and 12. As these cultures mature over time, neural networks develop functional activity and form cohesive networks in which electrical activity can be highly coordinated. CCTE_Shafer_MEA_dev_per_burst_spike_percent is 1 of 19 assay components of the CCTE_Shafer_MEA_dev assay. It measures the percentage of spikes (action potential firings) in a single-electrode burst (temporally-clustered group of spikes) as the total number spikes in bursts divided by the total number of spikes during a recording in a microelectrode array (MEA) using Axion Biosystems Maestro 768 channel amplifier with the AxIS adaptive spike detector. The percent of spikes in bursts is averaged across the actively bursting electrodes to report a well-mean value. To collapse across multiple recordings made on days post-plating 5, 7, 9 and 12, the trapezoidal area-under-the-curve of the component is calculated.Data from the assay component CCTE_Shafer_MEA_dev_per_burst_spike_percent was analyzed into 1 assay endpoint. This assay endpoint, CCTE_Shafer_MEA_dev_per_burst_spike_percent, was analyzed in the negative analysis fitting direction relative to DMSO as the negative control and baseline of activity. Using a type of functional reporter, gain or loss-of-signal activity can be used to understand electrical activity.
On the day prior to culture, each well was coated thoroughly with 150 uL of 0.05% polyethyleneimine (PEI, Sigma Cat P3143) in 50 mM HEPES (Sigma Cat H7523) at a pH of 8. The plate was incubated at 37C for one hour. PEI was rinsed out with 500 uL of sterile water three times. Plates were stored at 4C until the day of culture. This culture was plated at a seeding density of 1.5 x 10^5 cells/well on a 48-well MEA plate, prepared as described above. Cells were administered via a 25 uL media/laminin ([…]; Sigma Cat L2020-1MG) drop directly onto the microelectrode array, as adding the cells with the laminin results in better attachment than pre-coating with laminin. After 2 hours, an additional 475 uL of cortical media was added and the cells returned to the incubator. Exposure starts at day 0 of plating and is continued over twelve days of network development until the experiment is terminated. Cells are fed with fresh medium on DIV 5 and 9, following the recordings on those days. The entire volume of media in the well is exchanged and any vehicle or compound treatment is renewed. Complete details are found in OP-NHEERL/ISTD/SBB/TJS/2015-03-r0 (available on request, email shafer.tim@epa.gov). Measurement of the electrical activity is non-invasive, and recordings can be made from the same plate over multiple different days of the culture. In cortical neurons, this allows for the measurement of extracellular action potentials over the period during which networks form in the MEA plate.

SMILES | AC50 | outcome
CC[C@H](C)[C@H]1O[C@]2(C=C[C@@H]1C)C[C@@H]1C[C@@H](C/C=C(\C)[C@@H](O[C@H]3C[C@H](OC)[C@@H](O[C@H]4C[C@H](OC)[C@@H](O)[C@H](C)O4)[C@H](C)O3)[C@@H](C)/C=C/C=C3\CO[C@@H]4[C@H](O)C(C)=C[C@@H](C(=O)O1)[C@]34O)O2 (tested in a mixture with another compound) | 9.62 nM (active) and 1.82 nM (active) | –
CC1(C)C(C=C(Cl)Cl)C1C(=O)OC(C#N)c1ccc(F)c(Oc2ccccc2)c1 (configuration not stated) | 2.63 µM (active) and 27.9 µM (active) and 19.5 µM (active) | –
O=S(=O)(O)C(F)(F)C(F)(F)C(F)(F)C(F)(F)C(F)(F)C(F)(F)C(F)(F)C(F)(F)F | 77.9 µM (active) | inactive
CCC(C)(C)C(=O)OC1=C(c2ccc(Cl)cc2Cl)C(=O)OC12CCCCC2 | – | inactive
Oc1cc(Cl)ccc1Oc1ccc(Cl)cc1Cl | 10.2 µM (active) | –
CC1(c2ccc(Oc3ccccc3)cc2)OC(=O)N(Nc2ccccc2)C1=O (configuration not stated) | 4.72 µM (active) | –
ClC1C(Cl)C(Cl)C(Cl)C(Cl)C1Cl (configuration not stated) | – | inactive
COP(=S)(OC)Oc1ccc([N+](=O)[O-])cc1 | – | inactive
O=C(O)COc1ccc(Cl)cc1Cl | – | inactive
COP(=O)(OC)OC=C(Cl)Cl | 4.26 µM (active) | inactive
CC(C)N(C(=O)COc1nnc(C(F)(F)F)s1)c1ccc(F)cc1 | – | inactive
O=C(O)C(F)(F)C(F)(F)C(F)(F)C(F)(F)C(F)(F)C(F)(F)C(F)(F)F | – | inactive
O=[N+]([O-])/N=C1\NCCN1Cc1ccc(Cl)nc1 | – | inactive
CNC(=O)CSP(=S)(OC)OC | 63.8 µM (active) and 27.9 µM (active) | –
O=S1OCC2C(CO1)C1(Cl)C(Cl)=C(Cl)C2(Cl)C1(Cl)Cl (configuration not stated) | 8.83 µM (active) | –
